# Counter-ions that a name gives are not always drawn.
# Columns and labels:
# Conditions in all cases: 10 µM; exposure time 6 h
# [1] = system: Danio rerio larvae (5 dpf); experiment: difference in excitability vs DMSO (percentage points); higher = more excitable than DMSO
# How it was run: (§1)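 Wild-type 5 dpf zebrafish larvae in 96-well plates were given 100 µL egg water containing library compound at 10 µM final for 6 h. After 3 h of exposure, plates at 28.5 ℃ were photographed every 6 s during a 3-h programme of moving lines and 100 ms, 400Hz tones. Z-LaP Tracker (a DeepLabCut model) quantified each behaviour, averaged over 48 larvae per compound. Values are the compound mean minus the DMSO-vehicle control, in percentage points.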
# [2] = system: Danio rerio larvae (5 dpf); experiment: difference in startle response vs DMSO (percentage points); higher = stronger startle than DMSO
# How it was run: as §1
# [3] = system: Danio rerio larvae (5 dpf); experiment: difference in activity during first hour vs DMSO (percentage points); higher = more activity than DMSO
# How it was run: as §1
# [4] = system: Danio rerio larvae (5 dpf); experiment: difference in habituation to acoustic stimuli vs DMSO (percentage points); higher = more habituation than DMSO
# How it was run: as §1
# [5] = system: Danio rerio larvae (5 dpf); experiment: difference in combined optomotor response to red, green and blue moving lines vs DMSO (percentage points); higher = stronger optomotor response than DMSO
# How it was run: as §1
SMILES,difference in excitability [1],difference in startle response [2],difference in activity during first hour [3],difference in habituation to acoustic stimuli [4],difference [5]
O=C1CN(/N=C/c2ccc([N+](=O)[O-])o2)C(=O)N1 [Nitrofurantoin],9.88,-2.07,8.16,4.03,8.98
CO/N=C(\C(=O)N[C@@H]1C(=O)N2C(C(=O)O)=C(COC(C)=O)CS[C@H]12)c1csc(N)n1 [Cefotaxime (sodium salt)],0.947,0.752,4.74,6.08,3.19
CN(C)[C@@H]1C(O)=C(C(N)=O)C(=O)[C@@]2(O)C(O)=C3C(=O)c4c(O)cccc4[C@@](C)(O)[C@H]3C[C@@H]12 [Tetracycline (hydrochloride)],5.28,1.04,2.06,-0.0493,-5.79
CCOC(=O)[C@H](CCc1ccccc1)N[C@@H](C)C(=O)N1CCC[C@H]1C(=O)O [Enalapril (maleate)],0.733,3.17,-0.995,-3.38,7.06
O=C(O)CSc1nnc(Br)n1-c1ccc(C2CC2)c2ccccc12 [Lesinurad],1.61,2.63,12.5,-0.00375,2.41
NS(=O)(=O)c1cc2c(cc1Cl)NCNS2(=O)=O [Hydrochlorothiazide],-7.7,3.06,2.42,1.66,2
O=S(=O)(O)CCS [Mesna],-4.43,2.29,12.8,-1.88,6.5
CC[N+](C)(C)c1cccc(O)c1 [Edrophonium (chloride)],-0.775,-0.613,5.67,7.33,3.51
CN1CCC[C@@H]1Cc1c[nH]c2ccc(CCS(=O)(=O)c3ccccc3)cc12 [Eletriptan],0.175,-8.65,6.02,-5.47,-0.217
Cc1onc(-c2c(Cl)cccc2Cl)c1C(=O)N[C@@H]1C(=O)N2[C@@H]1SC(C)(C)[C@@H]2C(=O)O [Dicloxacillin (sodium salt hydrate)],9.09,-2.02,8.63,-4,0.484
CC1(C)O[C@@H]2C[C@H]3[C@@H]4CCC5=CC(=O)C=C[C@]5(C)[C@@]4(F)[C@@H](O)C[C@]3(C)[C@]2(C(=O)CO)O1 [Triamcinolone acetonide],-3.81,-2.41,12.6,3.46,7.94
CS(=O)(=O)OCCCCOS(C)(=O)=O [Busulfan],1.08,2.56,2.59,2.63,3.07
CCO/N=C(\C(=O)N[C@@H]1C(=O)N2C(C(=O)[O-])=C(Sc3nc(-c4cc[n+](C)cc4)cs3)CS[C@H]12)c1nsc(NP(=O)(O)O)n1,2.56,0.685,4.29,-3.93,-5.35
CN[C@H]1CC[C@@H](c2ccc(Cl)c(Cl)c2)c2ccccc21 [Sertraline (hydrochloride)],8.65,9.23,-22.3,-4.17,-15.1
CN(C)CCc1c[nH]c2ccc(Cn3cncn3)cc12 [Rizatriptan (benzoate salt)],9.6,-1.93,6.28,2.81,7.91
COc1ccc(CCN(C)CCCC(C#N)(c2ccc(OC)c(OC)c2)C(C)C)cc1OC (stereo not given) [Verapamil (hydrochloride)],7.52,-8.68,-17.7,-4.3,-6.45
CC[C@H]1OC(=O)[C@H](C)[C@@H](O[C@H]2C[C@@](C)(OC)[C@@H](O)[C@H](C)O2)[C@H](C)[C@@H](O[C@@H]2O[C@H](C)C[C@H](N(C)C)[C@H]2O)[C@](C)(OC)C[C@@H](C)C(=O)[C@H](C)[C@@H](O)[C@]1(C)O [Clarithromycin],7.19,1.97,11.7,-1.55,6.95
CO/N=C(\C(=O)N[C@@H]1C(=O)N2C(C(=O)[O-])=C(C[N+]3(C)CCCC3)CS[C@H]12)c1csc(N)n1 [Cefepime (hydrochloride hydrate)],1.19,-0.767,1.35,1.3,-1.46
NC(N)=Nc1nc(CSCC/C(N)=N/S(N)(=O)=O)cs1 [Famotidine],-2.4,-1.19,-7.05,6.6,-3.11
Cc1ccc(/C(=C\CN2CCCC2)c2cccc(/C=C/C(=O)O)n2)cc1 [Acrivastine],1.28,-0.645,0.462,0.73,-3.37

SMILES,difference in excitability [1],difference in startle response [2],difference in activity during first hour [3],difference in habituation to acoustic stimuli [4],difference [5]
CC1(C)CCC(CN2CCN(c3ccc(C(=O)NS(=O)(=O)c4ccc(NCC5CCOCC5)c([N+](=O)[O-])c4)c(Oc4cnc5[nH]ccc5c4)c3)CC2)=C(c2ccc(Cl)cc2)C1,0.697,-11.3,10.4,2.22,3.34
CC(C)C(=O)Oc1ccc(CO)cc1[C@H](CCN(C(C)C)C(C)C)c1ccccc1 [Fesoterodine (fumarate)],4.21,-11.4,2.92,-7.33,-6.79
CC(=O)NS(=O)(=O)c1ccc(N)cc1 [Sulfacetamide (sodium salt)],9.42,1.32,-8.28,4.81,7.06
NC[C@H]1CC[C@H](C(=O)O)CC1 [Tranexamic Acid],6.95,8.18,13.1,1.19,10.9
C=C(CC)C(=O)c1ccc(OCC(=O)O)c(Cl)c1Cl [Ethacrynic Acid],4.29,4.46,19.4,-1.45,6.1
Nc1ccc(S(=O)(=O)Nc2ncccn2)cc1 [Sulfadiazine],11.9,4.72,7.75,1.42,-1.28
Nc1ncnc2c1ncn2[C@@H]1O[C@H](CO)[C@@H](O)[C@H]1O [Adenosine],1.75,6.58,10,-5.11,5.99
CCCCCC(=O)O[C@]1(C(C)=O)CC[C@H]2[C@@H]3CCC4=CC(=O)CC[C@]4(C)[C@H]3CC[C@@]21C [Hydroxyprogesterone Caproate],5.64,-9.54,-13.7,-9.28,-15.8
CC(=O)Nc1nnc(S(N)(=O)=O)s1 [Acetazolamide],-5.01,8.72,14.2,6.2,3.65
COCCOC(=O)C1=C(C)NC(C)=C(C(=O)OC(C)C)C1c1cccc([N+](=O)[O-])c1 (stereo not given) [Nimodipine],7.48,-6.36,11.8,-10.8,-14.5
Cn1nnc2c(C(N)=O)ncn2c1=O [Temozolomide],-3.41,0.671,-3.71,1.66,5.77
CC(C)N(CCCCOCC(=O)NS(C)(=O)=O)c1cnc(-c2ccccc2)c(-c2ccccc2)n1,11.4,6.8,-3.12,5.08,2.84
CC(C)NCC(O)c1ccc(O)c(O)c1 (stereo not given) [Isoproterenol (hydrochloride)],-11.9,-6.4,45.9,1.72,6.58
CO[C@H]1C[C@@H]2CC[C@@H](C)[C@@](O)(O2)C(=O)C(=O)N2CCCC[C@H]2C(=O)O[C@H]([C@H](C)C[C@@H]2CC[C@@H](OCCO)[C@H](OC)C2)CC(=O)[C@H](C)/C=C(\C)[C@@H](O)[C@@H](OC)C(=O)[C@H](C)C[C@H](C)/C=C/C=C/C=C/1C [Everolimus],1.38,1.06,1.4,-3.73,5.32
CC(C)OC(=O)OCOP(=O)(CO[C@H](C)Cn1cnc2c(N)ncnc21)OCOC(=O)OC(C)C [Tenofovir Disoproxil (fumarate)],9.75,2.55,6.31,0.343,8.11
O=C(O)c1cc(/N=N/c2ccc(O)c(C(=O)O)c2)ccc1O [Olsalazine (sodium salt)],-2.93,2.86,0.738,-4.79,-8.04
Nc1cc(-c2ccncc2)c[nH]c1=O [Amrinone],-0.366,5.87,-4.08,9.44,0.366
CC(C)(O/N=C(\C(=O)N[C@@H]1C(=O)N2C(C(=O)[O-])=C(C[n+]3ccccc3)CS[C@H]12)c1csc(N)n1)C(=O)O [Ceftazidime (hydrate)],-0.0444,0.0878,3.86,0.293,4.55
Clc1ccccc1C(c1ccccc1)(c1ccccc1)n1ccnc1 [Clotrimazole],-0.151,4.37,-19.1,-10.2,-12.6
CN1C(CCl)Nc2cc(Cl)c(S(N)(=O)=O)cc2S1(=O)=O (stereo not given) [Methyclothiazide],5.58,4.44,-0.184,2,-1.76
